# Laboratory results reported in PubChem BioAssay.
# Values without a mark were called inactive. Where a call stands in place of a potency, no number is given. For some assays here: Potency and affinity values are given separately. Active and inactive are the calls of the source. Unless noted, the rule behind the calls is not given here.
# Key:
# [1] = antimalarial activity against Dd2 strain (AID 2302;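 active = growth inhibition above 50% at the single 2 µM test dose, taken to imply half-maximal potency below 2 µM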); settings: P. falciparum Dd2 in RBCs, LDH growth readout, 72 h; at 2 µM; active compounds read high
# [2] = human hepatoma cell viability loss – ATP luminescence, cytotoxicity control for P. falciparum antimalarial project, primary screen (AID 2303;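 active = inhibition above 50%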); settings: HepG2 viability, 24-48 h, at 10 µM, active compounds read high
# [3] = molecular target: L-lactate dehydrogenase (Plasmodium falciparum (isolate CDC / Honduras)) (UniProt Q27743); assay: PfLDH activity inhibition – cell lysate, 3D7 strain, counter-screen for P. falciparum growth inhibition project (AID 2304); settings: P. falciparum 3D7 crude extract, LDH APAD/NBT absorbance; at 2 µM; active compounds read high
# Sequence of L-lactate dehydrogenase (Plasmodium falciparum (isolate CDC / Honduras)) (Q27743 whole entry, looked up): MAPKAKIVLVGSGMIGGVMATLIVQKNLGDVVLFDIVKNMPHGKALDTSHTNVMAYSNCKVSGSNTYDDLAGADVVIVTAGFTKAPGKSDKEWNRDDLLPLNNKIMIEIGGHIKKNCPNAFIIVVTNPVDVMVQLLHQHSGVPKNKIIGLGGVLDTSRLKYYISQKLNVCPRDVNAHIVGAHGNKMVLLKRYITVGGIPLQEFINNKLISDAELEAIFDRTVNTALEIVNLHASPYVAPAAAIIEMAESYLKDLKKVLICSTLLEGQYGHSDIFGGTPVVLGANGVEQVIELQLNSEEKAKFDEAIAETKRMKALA
# [4] = inhibition of 3D7 malaria parasite growth – strain 3D7 (AID 2306); settings: P. falciparum 3D7 erythrocytic growth, LDH absorbance, 72 h; at 2 µM; active compounds read high
# [5] = molecular target: Calcium-dependent protein kinase 1 (Plasmodium falciparum (isolate 3D7)) (UniProt P62344); assay: PfCDPK1 kinase inhibitors, biochemical, TCAMS library (AID 1159585; cut-off not given, nearly all actives have IC50 up to about 0.98 µM;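 note: inhibitors leave more ATP so luminescence rises with inhibition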); settings: recombinant PfCDPK1, Kinase-Glo ATP depletion luminescence
# Sequence of Calcium-dependent protein kinase 1 (Plasmodium falciparum (isolate 3D7)) (P62344 whole entry, looked up): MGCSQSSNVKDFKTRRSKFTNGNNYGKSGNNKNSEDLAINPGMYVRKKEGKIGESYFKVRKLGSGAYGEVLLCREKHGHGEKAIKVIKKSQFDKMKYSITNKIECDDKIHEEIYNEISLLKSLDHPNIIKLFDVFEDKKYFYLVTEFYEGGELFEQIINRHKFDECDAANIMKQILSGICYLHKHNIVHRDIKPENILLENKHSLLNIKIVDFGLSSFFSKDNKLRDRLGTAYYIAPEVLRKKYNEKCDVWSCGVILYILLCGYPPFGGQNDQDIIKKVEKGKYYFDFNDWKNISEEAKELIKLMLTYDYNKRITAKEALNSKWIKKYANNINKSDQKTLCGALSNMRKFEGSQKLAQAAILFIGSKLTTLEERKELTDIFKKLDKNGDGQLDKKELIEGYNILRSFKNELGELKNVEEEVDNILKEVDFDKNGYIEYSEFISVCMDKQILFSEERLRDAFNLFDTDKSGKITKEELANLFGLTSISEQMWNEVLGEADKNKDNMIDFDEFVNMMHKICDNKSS
# [6] = molecular target: Plasmodium falciparum protein kinase 6 (PK6, PF3D7_1337100) (UniProt Q8IDW1); assay: PfPK6 kinase inhibitors, biochemical, TCAMS library (AID 1159586); settings: recombinant PfPK6, Kinase-Glo ATP depletion luminescence
# Sequence of Plasmodium falciparum protein kinase 6 (PK6, PF3D7_1337100) (Q8IDW1 1-305): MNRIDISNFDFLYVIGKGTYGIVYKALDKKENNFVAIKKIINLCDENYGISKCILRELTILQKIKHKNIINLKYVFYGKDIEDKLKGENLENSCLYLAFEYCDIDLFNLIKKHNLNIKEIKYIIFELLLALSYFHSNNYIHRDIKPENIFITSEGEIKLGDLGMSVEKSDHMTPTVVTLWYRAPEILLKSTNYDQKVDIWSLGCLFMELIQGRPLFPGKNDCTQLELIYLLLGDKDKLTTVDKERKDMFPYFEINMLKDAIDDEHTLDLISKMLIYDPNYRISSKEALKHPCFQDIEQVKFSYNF
# [7] = molecular target: Protein kinase 7 (PK7), Plasmodium falciparum 3D7 (PF3D7_0213400) (UniProt Q7YTF7); assay: inhibition of Plasmodium PK7 catalytic activity – biochemical, TCAMS antimalarial set, Kinase-Glo luminescence (AID 1159587); settings: recombinant PfPK7, Kinase-Glo ATP depletion luminescence
# Sequence of Protein kinase 7 (PK7), Plasmodium falciparum 3D7 (PF3D7_0213400) (Q7YTF7 1-343): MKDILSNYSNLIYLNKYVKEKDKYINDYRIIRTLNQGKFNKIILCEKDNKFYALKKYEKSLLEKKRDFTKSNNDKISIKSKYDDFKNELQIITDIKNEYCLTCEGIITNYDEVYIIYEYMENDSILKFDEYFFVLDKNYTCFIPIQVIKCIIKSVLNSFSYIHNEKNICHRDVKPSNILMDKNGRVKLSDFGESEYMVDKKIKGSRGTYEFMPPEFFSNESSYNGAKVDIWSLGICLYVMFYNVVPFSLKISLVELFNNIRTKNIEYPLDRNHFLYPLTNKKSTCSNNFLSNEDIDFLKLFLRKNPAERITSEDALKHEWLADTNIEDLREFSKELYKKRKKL
# [8] = molecular target: Calcium-dependent protein kinase 4 (Plasmodium falciparum (isolate 3D7)) (UniProt Q8IBS5); assay: PfCDPK4 kinase inhibitors, biochemical, TCAMS library (AID 1159588; cut-off not given, nearly all actives have IC50 up to about 0.91 µM); settings: recombinant PfCDPK4, Kinase-Glo ATP depletion luminescence
# Sequence of Calcium-dependent protein kinase 4 (Plasmodium falciparum (isolate 3D7)) (Q8IBS5 whole entry, looked up): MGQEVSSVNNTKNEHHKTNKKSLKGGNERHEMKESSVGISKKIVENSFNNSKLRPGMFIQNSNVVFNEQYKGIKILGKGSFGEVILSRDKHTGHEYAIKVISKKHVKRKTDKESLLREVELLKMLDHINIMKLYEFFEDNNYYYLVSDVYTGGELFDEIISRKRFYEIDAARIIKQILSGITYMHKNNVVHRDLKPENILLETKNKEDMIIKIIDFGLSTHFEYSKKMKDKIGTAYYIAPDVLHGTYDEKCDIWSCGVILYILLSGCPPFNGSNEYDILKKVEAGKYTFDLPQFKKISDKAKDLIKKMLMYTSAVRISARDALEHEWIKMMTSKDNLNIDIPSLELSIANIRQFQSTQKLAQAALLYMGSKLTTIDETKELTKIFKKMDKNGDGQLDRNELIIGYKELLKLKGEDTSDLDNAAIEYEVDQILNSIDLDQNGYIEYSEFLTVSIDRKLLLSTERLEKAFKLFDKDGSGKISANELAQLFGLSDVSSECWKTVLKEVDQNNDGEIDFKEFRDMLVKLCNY
Structure (SMILES),growth inhibition [1],inhibition [2],inhibition [3] [%],growth inhibition [4],outcome [5],outcome [6],outcome [7],outcome [8]
CCC(C)C(COC(=O)c1cc(OC)c(OC)c(OC)c1)N(C)CCN(C)C(COC(=O)c1cc(OC)c(OC)c(OC)c1)C(C)CC (stereo not given),45%,20%,3,84% (active),inactive,inactive,inactive,inactive
C[C@H](Cc1ccc(S(=O)(=O)c2ccc(C[C@@H](C)NC[C@H](O)c3cccc(Cl)c3)cc2)cc1)NC[C@H](O)c1cccc(Cl)c1,98% (active),100% (active),-9,99% (active),inactive,inactive,inactive,inactive
Cc1cccc2[nH]c(-c3cccc(-c4cccc(CNCCc5cccn5C)c4)c3)nc12,49%,4%,2,91% (active),inactive,inactive,inactive,inactive
NC(=O)c1cccc(C(=O)Nc2ccc(-c3cccc(-c4nc5ccc(C(F)(F)F)cc5[nH]4)c3)cc2)c1,86% (active),74% (active),-2,100% (active),inactive,inactive,inactive,inactive
CC(C)(C)c1ccc(-c2csc(NC(=O)CC(c3ccccc3)c3ccccc3)n2)cc1,64% (active),3%,-6,86% (active),inactive,inactive,inactive,inactive
NC(=O)c1cccc(CNC(=O)NC[C@H]2CN(Cc3ccc(Cl)c(Cl)c3)CCO2)c1,65% (active),-3%,1,98% (active),inactive,inactive,inactive,inactive
CSC1=NC(=Nc2c(C)cccc2C)C2(CCC(C(C)(C)C)CC2)N1c1ccc(O)cc1 (stereo not given),93% (active),5%,1,97% (active),inactive,inactive,inactive,inactive
COc1ccc(S(=O)(=O)N(c2cc(Br)cc3c2OCC3)S(=O)(=O)c2ccc(OC)c(N3CCN(C)CC3)c2)cc1N1CCN(C)CC1,98% (active),67% (active),-8,81% (active),inactive,inactive,inactive,inactive
CCC[C@]1(C)CSc2ccccc2[C@@H](c2ccccc2)N1,2%,60% (active),-3,87% (active),inactive,inactive,inactive,inactive
O=C(Nc1cccc(F)c1)N1CCC(CN2CCOC(c3ccccc3)(c3ccccc3)C2)CC1,97% (active),12%,7,96% (active),inactive,inactive,inactive,inactive
COc1ccc(NC(=O)/C=C/c2ccc(-c3ccc(-c4noc(C)n4)cc3)cc2)cc1OCCN(C)C,31%,14%,-3,81% (active),inactive,inactive,inactive,inactive
Cc1cccc2[nH]c(-c3cccc(-c4ccc(NC(=O)N[C@@H]5C[C@H]5c5ccccc5)cc4)c3)nc12,49%,25%,6,98% (active),inactive,inactive,inactive,inactive
Cc1ccc(C(=O)NC2C(=O)NC2c2ccccc2)c(C)c1 (stereo not given),-1%,7%,-4,90% (active),inactive,inactive,inactive,inactive
Cc1cnc2ccc(NS(=O)(=O)c3sc4ccc(Cl)cc4c3C)cc2c1N1CCNCC1,-1%,-9%,4,99% (active),inactive,inactive,inactive,inactive
Cc1cc(CN2CC[C@H](NC(=O)c3ccc(Cl)c(Cl)c3)C2)ccc1OC1CCN(Cc2ccccc2)CC1,29%,59% (active),-2,98% (active),inactive,inactive,inactive,inactive
CC(C)c1sc(N2CCCCC2)nc1C(=O)Nc1ccc(F)cc1C(F)(F)F,98% (active),-1%,0,100% (active),inactive,inactive,inactive,inactive
O=S(=O)(NC1CCN(c2ccnc3cc(Cl)ccc23)C1)c1ccc(F)cc1 (stereo not given),88% (active),3%,3,98% (active),inactive,inactive,inactive,inactive
O=C(NC1CCN(Cc2ccccc2)CC1)c1cccc(-c2nc3ccc(Cl)cc3[nH]2)c1,-1%,6%,-3,98% (active),inactive,inactive,inactive,inactive
CN1CCC(NCc2cccc(-c3ccc(S(=O)(=O)NCc4ccccc4)cc3)c2)CC1,93% (active),61% (active),0,100% (active),inactive,inactive,inactive,inactive
CC1(CCCCN2CCC(Oc3ccc(F)cc3F)CC2)C(=O)Nc2ccccc21 (stereo not given),6%,6%,-6,99% (active),inactive,inactive,inactive,inactive

Structure (SMILES),growth inhibition [1],inhibition [2],inhibition [3] [%],growth inhibition [4],outcome [5],outcome [6],outcome [7],outcome [8]
O=C(Nc1ccc(S(=O)(=O)NCCCN2CCOCC2)cc1)c1cc(-c2ccccc2)n[nH]1,29%,16%,1,82% (active),inactive,inactive,inactive,inactive
O=C(NC1CC1)c1ccc(N2CCC(Oc3ccc(F)cc3)CC2)nc1,79% (active),-2%,-1,89% (active),inactive,inactive,inactive,inactive
Cc1ccc(NC(=O)c2ccc(CN3CCCN(CC4CCCCC4)CC3)cc2)cc1C,32%,38%,3,86% (active),inactive,inactive,inactive,inactive
O=C(NCCCCN1CCN(c2cccc(Cl)c2Cl)CC1)c1ccc2c(c1)CCN(C1CCC1)CC2,31%,97% (active),3,95% (active),inactive,inactive,inactive,inactive
Nc1nccc2ccc(-c3ccncc3)cc12,95% (active),19%,5,96% (active),inactive,inactive,inactive,inactive
O=[N+]([O-])c1ccc(C(O)P(=O)(c2ccccc2)c2ccccc2)cc1 (stereo not given),1%,1%,0,98% (active),inactive,inactive,inactive,inactive
Cc1[nH]c(C)c(-c2ccc(S(=O)(=O)c3ccc(Cl)cc3)cc2)c(=O)c1Cl,96% (active),-5%,9,98% (active),inactive,inactive,inactive,inactive
O=c1ccc(CNc2nc(NCCc3ccccc3)nc3ccc(Cl)cc23)c[nH]1,16%,9%,2,99% (active),inactive,inactive,inactive,inactive
CC(C)c1ccc(NC(=O)c2ccc(CN3CCCN(Cc4cccc(Cl)c4)CC3)cc2)cc1,12%,45%,5,90% (active),inactive,inactive,inactive,inactive
CCNc1cc(C(=O)N[C@@H](Cc2ccccc2)[C@H](O)CNC2CCC(C)(C)CC2)cc(N2CCCCS2(=O)=O)c1,71% (active),1%,3,98% (active),inactive,inactive,inactive,inactive
CCCC1N=C(N)N=C(N)N1c1ccc(C)c(C)c1 (stereo not given),-2%,7%,-3,95% (active),inactive,inactive,inactive,inactive
O=C(NCc1ccccc1)c1ncn(CCCN2CCC(N3CCCC3)CC2)c1-c1ccc(Cl)c(Cl)c1,36%,8%,3,89% (active),inactive,inactive,inactive,inactive
COc1ccc(CN2CCN(CCCCNC(=O)c3ccc(NC(=O)c4ccc(Cl)cc4)cc3)CC2)c(OC)c1,0%,25%,-6,94% (active),inactive,inactive,inactive,inactive
Cc1cc(NN=Cc2ccccc2F)c2cc(C(F)(F)F)ccc2n1,67% (active),5%,2,102% (active),inactive,inactive,inactive,inactive
CC(=O)N1N=C(c2cccs2)Sc2c1nc(-c1ccc(Cl)cc1)n2C(C)=O,93% (active),3%,0,99% (active),inactive,inactive,inactive,inactive
OCCN1CCN(c2ccc(Nc3ccnc4cc5ccccc5cc34)cc2)CC1,100% (active),98% (active),-1,100% (active),inactive,inactive,inactive,inactive
O=C(Cc1n[nH]c(=O)c2ccccc12)Nc1cccc(C(=O)Nc2cccc(C(F)(F)F)c2)c1,90% (active),0%,-6,97% (active),inactive,inactive,inactive,inactive
O=C(C=Cc1ccc(Cl)c(Cl)c1)NCCCCCN1CCC(CCCNS(=O)(=O)c2ccc(Br)cc2)CC1,25%,74% (active),-5,93% (active),inactive,inactive,inactive,inactive
CO/C(=C\C=C\c1cc2cc(Cl)c(Cl)cc2[nH]1)C(=O)NCCCN1CCN(c2cccc(Cl)c2)CC1,77% (active),58% (active),3,100% (active),inactive,inactive,inactive,inactive
CC(C)(CN1CCCC1)CN(Cc1ccc(-c2ccc(C(F)(F)F)cc2)cc1)C(=O)Cn1c(CCc2cccc(F)c2F)nc(=O)c2ccccc21,64% (active),57% (active),-3,97% (active),inactive,inactive,inactive,inactive
